Compound activity from PubChem.
CYP2C9 inh: blocks human cytochrome P450 2C9; AID 777; hit rate 20% among 96,000; P11712; CYP2C9 Supersomes, luciferin-H conversion, luminescence; inhibition, % at 5 µM;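 active means blocking of liver enzyme CYP2C9 beyond about 50% at 5 µM, limit read from the data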
EphB4 antag: antagonists of human EphB4-ephrin-B2 interaction; P54760; EphB4 LBD / TNYL-RAW-Alexa532 peptide, fluorescence polarization; inhibition, % at 7 µM; hit rate 0.15% among 97,000;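 active means inhibition above the screen-wide mean inhibition plus 3 SD, cut at about 15% in these data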
CYP2C19 inh: inhibitors of human CYP2C19. P33261. CYP2C19 Supersomes, luciferin-H EGE luminescence, 30 min. inhibition, % at 5 µM. hit rate 21% among 96,000. AID 778;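 active means CYP2C19 inhibition above a set limit at 5 µM in the primary screen, cut at about 50% in these data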
Target sequence (P33261 whole entry, looked up): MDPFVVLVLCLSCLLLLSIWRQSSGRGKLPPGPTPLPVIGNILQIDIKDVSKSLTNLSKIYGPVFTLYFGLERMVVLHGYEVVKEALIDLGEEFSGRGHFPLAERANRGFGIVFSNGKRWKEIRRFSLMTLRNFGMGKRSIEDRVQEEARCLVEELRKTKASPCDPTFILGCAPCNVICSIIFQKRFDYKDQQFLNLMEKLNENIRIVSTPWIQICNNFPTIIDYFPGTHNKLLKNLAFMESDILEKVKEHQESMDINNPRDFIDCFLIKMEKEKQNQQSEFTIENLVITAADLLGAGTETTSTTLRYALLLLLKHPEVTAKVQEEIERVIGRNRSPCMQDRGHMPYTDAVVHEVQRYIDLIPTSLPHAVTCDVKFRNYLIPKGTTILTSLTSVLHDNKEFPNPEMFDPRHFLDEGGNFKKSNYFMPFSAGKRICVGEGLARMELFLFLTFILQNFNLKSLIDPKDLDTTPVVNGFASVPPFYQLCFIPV
CYP2C9 act: increases human cytochrome P450 2C9 activity; hit rate 1.4% among 96,000; P11712; activation factor at 5 µM; recombinant CYP2C9, luciferin-H conversion, luminescence; hits give high values; factor 1 = untreated enzyme, 0 = blocked;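 active means activation factor of 2 or more for CYP2C9 at a 5 µM dose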
CYP2C19 activ: increases human CYP2C19 enzyme activity | 96,000 tested, under 10 active | activation factor at 5 µM | recombinant CYP2C19, luciferin-H EGE luminescence; hits give high values; 0 = fully inhibited enzyme, 1 = untreated enzyme;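 active means activation factor of at least 2 at 5 µM in the primary screen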
Hits are given with their value. Sampled rows, rich in hits. Any-hit rate of the full collection: about 27%.

Screening O=C(COc1ccccc1-c1ccccc1)Nc1ccc(S(=O)(=O)NCc2ccco2)cc1 returned CYP2C9 inh inactive, EphB4 antag inactive, CYP2C19 inh inactive, CYP2C9 act inactive and CYP2C19 activ inactive.
For O=C(CCCn1c(=S)[nH]c2cc3c(cc2c1=O)OCO3)N1CCN(C2CCCCC2)CC1 the results were CYP2C9 inh 50, EphB4 antag inactive, CYP2C19 inh inactive, CYP2C9 act inactive and CYP2C19 activ inactive.
`Cc1nn(S(=O)(=O)c2ccc([N+](=O)[O-])cc2)c(C)c1Sc1ccccc1` gave EphB4 antag inactive.
`Cc1cc(NC(=O)CSc2c3c(nc4ccccc24)CCC3)no1` gave CYP2C9 inh 56, EphB4 antag inactive, CYP2C19 inh 55, CYP2C9 act inactive and CYP2C19 activ inactive.
For Cc1ccc(C(C)C)c(OCc2ccc(-c3nnco3)cc2)c1 the results were CYP2C9 inh inactive, EphB4 antag inactive, CYP2C19 inh 85.9, CYP2C9 act inactive and CYP2C19 activ inactive.
O=C(N1CCN(c2ccccc2F)CC1)C12CC3CC(CC(C3)C1)C2 was read as CYP2C9 inh inactive, EphB4 antag inactive, CYP2C19 inh inactive, CYP2C9 act inactive and CYP2C19 activ inactive.
Screening Cc1nc2c(C(=O)NCc3ccc(F)cc3)c[nH]n2c(=O)c1Cl returned CYP2C9 inh 63.2, EphB4 antag inactive, CYP2C19 inh inactive, CYP2C9 act inactive and CYP2C19 activ inactive.
Screening CC(=O)Nc1cc(C(=O)O)ccc1S(=O)(=O)c1ccc(C)cc1 returned CYP2C9 inh inactive, EphB4 antag inactive, CYP2C19 inh inactive, CYP2C9 act inactive and CYP2C19 activ inactive.
CCOC(=O)c1c(C)nc2sc(C(=O)Nc3ccc(C(C)=O)cc3)c(N)c2c1-c1ccc(OC)cc1 was read as CYP2C9 inh 62.2, EphB4 antag inactive, CYP2C19 inh 59.9, CYP2C9 act inactive and CYP2C19 activ inactive.
Screening N#CC(c1ccc(Cl)cc1)c1ncc(C(F)(F)F)cc1Cl (stereo not given) returned CYP2C9 inh inactive, EphB4 antag inactive, CYP2C19 inh 94, CYP2C9 act inactive and CYP2C19 activ inactive.
`CS(=O)(=O)N(CC(=O)N1CCCCCC1)c1ccc(Br)cc1` gave CYP2C9 inh inactive, EphB4 antag inactive, CYP2C19 inh 77, CYP2C9 act inactive and CYP2C19 activ inactive.
O=C(OCCN=C1NS(=O)(=O)c2ccccc21)c1ccccc1 was read as CYP2C9 inh 85.4, EphB4 antag inactive, CYP2C19 inh inactive, CYP2C9 act inactive and CYP2C19 activ inactive.
O=C(c1ccccc1)N1CCN(C2CC3CCC2C3)CC1 (stereo not given) was read as CYP2C9 inh inactive, EphB4 antag inactive, CYP2C19 inh 82, CYP2C9 act inactive and CYP2C19 activ inactive.
Screening O=C(CN(c1ccc(F)cc1)S(=O)(=O)c1ccc2c(c1)OCCO2)Nc1ccc2c(c1)OCO2 returned CYP2C9 inh inactive, EphB4 antag inactive, CYP2C19 inh inactive, CYP2C9 act inactive and CYP2C19 activ inactive.
Screening Cc1cc(C)c2c(n1)nn1c(N3CCN(c4ccccn4)CC3)cc(C)nc21 returned CYP2C9 inh inactive, CYP2C19 inh inactive, CYP2C9 act inactive and CYP2C19 activ inactive.
O=C(CCCSc1nc(-c2ccco2)cc(C(F)(F)F)n1)NCC1CCCO1 (stereo not given) was read as EphB4 antag inactive.
`O=C(CSc1ccccn1)N1CCN(c2cccc(Cl)c2)CC1` gave CYP2C9 inh inactive, EphB4 antag inactive, CYP2C19 inh 72, CYP2C9 act inactive and CYP2C19 activ inactive.
COc1ccc(OC)c(C2CC(=O)c3c([nH]c(C(=O)OC(C)C)c3C)C2)c1 (stereo not given) was read as CYP2C9 inh 58, EphB4 antag inactive, CYP2C19 inh inactive, CYP2C9 act inactive and CYP2C19 activ inactive.
Screening CCOc1ccc(C(=S)N2CCCC2)cc1 returned CYP2C9 inh inactive, EphB4 antag inactive, CYP2C19 inh 89, CYP2C9 act inactive and CYP2C19 activ inactive.
For CCOc1cc(CN2CCSCC2)ccc1O the results were CYP2C9 inh inactive, CYP2C19 inh inactive, CYP2C9 act inactive and CYP2C19 activ inactive.
Screening COC(=O)C1=C(C)NC(C)=C(C(=O)OC)C1c1ccccn1 returned CYP2C9 inh 83.3, EphB4 antag inactive, CYP2C19 inh inactive, CYP2C9 act inactive and CYP2C19 activ inactive.
`Cc1ccc2c(nc3s/c(=C/c4cccs4)c(=O)n32)c1C` gave CYP2C9 inh inactive, CYP2C19 inh inactive, CYP2C9 act inactive and CYP2C19 activ inactive.
`COc1ccc(S(=O)(=O)N2CCN(C)CC2)c2ccccc12` gave CYP2C9 inh inactive, CYP2C19 inh inactive, CYP2C9 act inactive and CYP2C19 activ inactive.
`O=C(CN1CCC(n2nnc3cc(C(F)(F)F)ccc32)CC1)Nc1ccc2c(c1)OCCO2` gave CYP2C9 inh 87, EphB4 antag inactive, CYP2C19 inh 82, CYP2C9 act inactive and CYP2C19 activ inactive.
`CCOc1ccc2nc(N/C(N)=N/C(=S)Nc3cccc(C)c3)nc(C)c2c1` gave CYP2C9 inh inactive, EphB4 antag inactive, CYP2C19 inh inactive, CYP2C9 act inactive and CYP2C19 activ inactive.
CCCN=CC1=C(O)CC(c2ccccc2)CC1=O (stereo not given) was read as EphB4 antag inactive.
`CS(=O)(=O)N(CC(=O)NCc1ccc2c(c1)OCO2)Cc1ccc(Cl)cc1` gave CYP2C9 inh 81.2, EphB4 antag inactive, CYP2C19 inh 78.8, CYP2C9 act inactive and CYP2C19 activ inactive.
For O=C(Nc1ccc(CN2CCOCC2)cc1)c1ccc(-c2cc(Cl)ccc2Cl)o1 the results were CYP2C9 inh 65, EphB4 antag inactive, CYP2C19 inh 55, CYP2C9 act inactive and CYP2C19 activ inactive.
COc1ccc(Cn2nnnc2C(c2ccc(C)cc2)N2CCN(C3CCCC3)CC2)cc1 (stereo not given) was read as CYP2C9 inh inactive, EphB4 antag inactive, CYP2C19 inh inactive, CYP2C9 act inactive and CYP2C19 activ inactive.
`Cc1nnc(N2CCCCC2)c2ccccc12` gave CYP2C9 inh inactive, EphB4 antag inactive, CYP2C19 inh inactive, CYP2C9 act inactive and CYP2C19 activ inactive.
For COC(=O)C1=NN(c2ccccc2)C2(S1)SC(C(C)=O)=C(C)N2c1ccccc1 (stereo not given) the results were CYP2C9 inh 58, EphB4 antag inactive, CYP2C19 inh inactive, CYP2C9 act inactive and CYP2C19 activ inactive.
COc1ccc(S(=O)(=O)N(CCN2CCOCC2)Cc2cc(OC)ccc2OC)cc1 was read as CYP2C9 inh inactive, EphB4 antag inactive, CYP2C19 inh 81, CYP2C9 act inactive and CYP2C19 activ inactive.
Screening COc1ccccc1NC(=O)C1C2C=CC3(CN(Cc4cccnc4)C(=O)C13)O2 (stereo not given) returned CYP2C9 inh inactive, EphB4 antag inactive, CYP2C19 inh inactive, CYP2C9 act inactive and CYP2C19 activ inactive.
Screening O=C(CCn1c(=O)sc2ccccc21)Nc1nccs1 returned CYP2C9 inh inactive, EphB4 antag inactive, CYP2C19 inh 83.7, CYP2C9 act inactive and CYP2C19 activ inactive.
Cc1csc(SCC(=O)Nc2cc(C(C)(C)C)nn2-c2ccccc2)n1 was read as CYP2C9 inh 80, CYP2C19 inh 71, CYP2C9 act inactive and CYP2C19 activ inactive.
For O=C(c1cc2ccccc2oc1=O)N(Cc1ccccc1)Cc1ccc2c(c1)OCO2 the results were EphB4 antag inactive.
